DT40 TDP1 CPT: DT40-hTDP1 cell growth loss with CPT; Potency, µM (doses to about 46.2 µM), for the others: at the top dose activity change, negative = growth inhibition, most hits filed as inhibitors; chicken DT40 Tdp1-/-;hTDP1 cells + 20 nM CPT, ATP luminescence, 48 h; actives 12% (n = 420,000); further: potency means the concentration at half of the fitted maximal effect; nearly all actives have a fitted effect of over 55% in size
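Chicken DT40 Tdp1-/- cells complemented with human TDP1, 400 cells/well, exposed to compounds plus 20 nM camptothecin for at least 48 h at 37 C; viability read as ATP content by CellTiter-Glo luminescence.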
HT1080NT lethal: kills 2HG-producing HT-1080-NT fibrosarcoma cells | HT-1080-NT fibrosarcoma viability, CellTiter-Glo ATP luminescence, 48 h | actives 1.6% (n = 360,000) | Potency, µM (titrated, usually from 46.1 µM), for the others: at the top dose activity, negative = less viability, most hits filed as cytotoxic;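 further: NT is the 2HG producing partner of a matched IDH1 knockdown line; potency means the concentration at half of the fitted maximal effect; 0% = DMSO-treated cells and -100% = media-only wells without cells; nearly all actives have a fitted effect of over 55% in size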
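Luminescent CellTiter-Glo readout after 48 hours of compound exposure at 37 degrees C defined viability of HT-1080-NT cells. Activity was normalized to DMSO wells and cell-free media wells; concentration-response curves were fitted and assigned curve classes.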
IL1B secr inh: inflammasome signaling inhibition, IL-1 beta readout; THP-1 LPS/ATP IL-1B secretion, AlphaLISA, 16 h; hits give low values; activity change, % at 57.5 µM; actives 4.7% (n = 360,000); AID 743279; in the data active means activity change below about -50%; inconclusive means mostly about -30% to -49%
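THP-1 cells pretreated 1 hr with compounds (up to 57.5 uM final), then stimulated with LPS (250 ng/mL final) plus ATP (1.25 mM final); secreted IL-1B measured by AlphaLISA after 16 hr, decreased signal indicating inhibition.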
DT40 TDP1 no CPT: qHTS for Inhibitors of human tyrosyl-DNA phosphodiesterase 1 (TDP1): qHTS in cells in absence of CPT; DT40 Tdp1-/- hTDP1 cells, no CPT, ATP luminescence, 48 h; Potency, µM (doses to about 46.2 µM), inactives show at the top dose activity change, negative = growth inhibition, hits mostly inhibitors; actives 15% (n = 420,000); further: potency means the concentration at half of the fitted maximal effect; nearly all actives have a fitted effect of over 55% in size
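Seeded 400 DT40-hTDP1 cells/well (vehicle DMSO, no 20 nM CPT); pinned compounds; ≥48 hr at 37 °C; CellTiter-Glo luminescence as viability measure.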
HT1080 IDH1KD tx: toxicity to HT-1080 IDH1 knockdown cells (counter line); HT-1080 IDH1 knockdown viability, ATP luminescence, 48 h; Potency, µM (top dose mostly 46.1 µM), without a hit: top-dose activity, negative = toxicity, hits mostly cytotoxic; actives 2% (n = 360,000); AID 686971;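 further: potency means the concentration at half of the fitted maximal effect; 0% = DMSO wells and -100% = cell-free medium wells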
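Knockdown cells (IDH1KD HT-1080) received compounds 2 h after plating at 750 cells/well and were kept 48 h at 37 °C in 5% FBS RPMI. A CellTiter-Glo luminescence read gave % activity for curve fitting.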
ELG1 repair inh: blocks ELG1-dependent DNA repair in HEK293T cells; Potency, µM (top dose mostly 46.1 µM), inactives show at the highest dose activity change, negative = inhibition, usual class: inhibitors; HEK293T ELG1-luciferase reporter, luminescence, 16 h; DNA damage induced by 5-fluorouridine; actives 2.3% (n = 330,000); further: potency means the concentration at half of the fitted maximal effect; nearly all actives have a fitted effect of over 55% in size
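HEK293T cells expressing luciferase-tagged ELG1 (2,000/well) received 5-Fluorouridine plus compound or DMSO for 16 hr at 37 °C. Luciferase was read by ONE-Glo luminescence after 30 min at room temperature.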
The depositor's hits bear a star; u = inconclusive; x = no result shown; [ ] = another dose, or the depositor's remark. This is a sample that favours compounds with a hit; in the whole collection about 19% have one here. Unless noted, the call rests on the fitted dose curve; in most records, active means well fitted curve in the direction sought with a large enough effect; inconclusive means small, poorly fitted or top-dose-only effect, or another doubt; inactive means no such curve, though single readings can be large; an effect the other way counts as inactive or inconclusive. Unless noted, on the % scale 0 is the no-effect control and ±100 the full control effect.

SMILES	DT40 TDP1 CPT	HT1080NT lethal	IL1B secr inh	DT40 TDP1 no CPT	HT1080 IDH1KD tx	ELG1 repair inh
CCOc1ccc(NCC(=O)Nc2ccc(Cl)cc2C)cc1	u	-4.8%	-25.9	u	u	-13.2%
O=C(NC1CC1)c1cccc(Nc2ccc(-c3ccc4c(c3)OCCO4)nn2)c1	20.6µM*	u	3.1	11.6µM*	u	u
CSCCC(NC(=O)c1ccccc1Br)C(=O)NCC(c1ccco1)N1CCCCC1 (stereo not given)	-8.5%	2.1%	-2.4	3.7%	7.6%	-3.1%
Cc1cccc(/C=N/NC(=O)c2ccc(NC(=O)c3cccc(Cl)c3)cc2)n1	-5.4%	-17.6%	-1.5	-25.0%	u	0.4%
Cc1nn(-c2ccccc2)c(Cl)c1/C=C1\SC(=S)N(CCCCCC(=O)O)C1=O	-1.4%	-1.6%	11.0	-6.8%	-14.8%	-7.6%
CCOc1ccc(-c2nc3c(C#N)c[nH]n3c2NC2CCCCC2)cc1	8.2µM*	x	x	7.31µM*	x	x
O=S(=O)(c1ccc(F)cc1)N(Cc1nc(-c2ccccc2)no1)C1CCCCC1	u	x	x	16.4µM*	x	x
Cc1ccc(NC(=O)c2ccccc2NS(=O)(=O)c2ccc(Cl)s2)cc1S(=O)(=O)N1CCOCC1	13µM*	u	u	11.6µM*	u	23.1µM*
O=C(O)CSc1c2c(nc3cc(C(=O)Nc4ccc(F)c(Cl)c4)ccc13)CCC2	11.4%	x	x	-1.8%	x	x
CCOC(=O)N1CCC(N(CCCOC)C(=O)Nc2cccc(OC)c2)CC1	u	1.9%	23.0	u	3.5%	-6.9%
Cc1oc(C)c2c(=O)cc(-c3ccc4c(c3)OCO4)cc(OC(=O)c3ccccc3Cl)c12	23.1µM*	x	x	u	x	x
Cc1ccc(-n2nc(C(=O)N3CCN(c4cc(Cl)ccc4C)CC3)c3c4ccccc4n(C)c3c2=O)cc1	-6.3%	x	x	-1.3%	x	x
COc1ccc(OC)c(NC(=O)Nc2cccc(OCc3cc(=O)n4cc(C)ccc4n3)c2)c1	8.2µM*	x	x	18.4µM*	x	x
Cc1cccc(NC(=O)COC(=O)c2cccs2)c1C	0.8%	5.7%	-9.8	-0.8%	9.3%	13.6%
COc1ccc(C(=O)COC(=O)c2cc(=O)c3ccccc3o2)cc1	-22.2%	19.1%	9.7	-10.3%	15.1%	0.0%
COc1ccc(NC(=S)N/N=C/c2cccn2Cc2ccc(F)cc2Cl)cc1	23.1µM*	-15.1%	16.5	10.3µM*	-11.5%	u
O=[N+]([O-])c1cccc(-c2nc(-c3cccs3)c(-c3cccs3)[nH]2)c1	20.6µM*	-17.3%	-15.1	20.6µM*	u	u
Cc1ccc(S(=O)(=O)Nc2ccc(O)c3ccccc23)c(C)c1	3.66µM*	29.1µM*	-80.7*	5.17µM*	u	16.4µM*
Cc1nnc(SC(C)C(=O)Nc2ccc(N3CCOCC3)cc2)n1Cc1ccccc1 (stereo not given)	-0.6%	-3.6%	-0.6	-2.3%	-4.6%	u
Cn1nc(C(F)(F)F)cc1C(=O)Nc1ccc(-c2ccno2)cc1	u	-7.3%	u	-20.1%	-28.1%	13µM*
Clc1cccc(Oc2cnns2)c1Cl	u	-0.2%	28.4	25.9µM*	0.0%	13.2%
O=C1Cc2ccccc2Sc2ccccc21	-19.5%	-2.0%	3.2	u	-1.9%	2.2%
Cc1ccc(-n2c(SCC(=O)N3CCCc4ccccc43)nc3c([nH]c4ccccc43)c2=O)cc1	-9.9%	x	x	-19.8%	x	x
Cc1ccc2nc(/C(C#N)=C/c3cccc(Br)c3)[nH]c2c1	14.6µM*	x	x	16.4µM*	x	x
COc1cc(/C(O)=C(\C#N)c2nc3ccccc3[nH]2)cc(OC)c1OC	u	-0.6%	u	13µM*	4.7%	-6.2%
SMILES	DT40 TDP1 CPT	HT1080NT lethal	IL1B secr inh	DT40 TDP1 no CPT	HT1080 IDH1KD tx	ELG1 repair inh
CCOC(=O)c1c(NC(=O)Nc2ccc(Cl)cc2)sc(C)c1C	u	8.5%	-5.9	13µM*	5.6%	13.5%
COCCCNC(=O)C[C@@H]1C[C@@]2(C(=O)OC)CC(C)(C)CC=C2N(Cc2cccc3ccccc23)C1=O	u	-10.7%	5.1	u	-13.9%	x
COCCN(Cc1ccc(OC)cc1)c1c(C)nc2ccc(C(=O)Nc3ccc(NC(C)=O)cc3)cn12	u	0.1%	18.2	u	5.9%	x
CCOC(=O)c1cnc2ccc(OCC)cc2c1NCCc1ccc(OC)c(OC)c1	3.26µM*	x	x	2.31µM*	x	x
CCN(C(=O)COC(=O)/C=C/c1ccco1)C1CCCCC1	1.0%	0.8%	-8.1	-15.2%	-1.4%	0.4%
Cc1ccc(OCC(=O)N2N=C(c3ccc(Cl)cc3)CC2c2ccco2)c([N+](=O)[O-])n1 (stereo not given)	u	-27.4%	-53.6*	u	-25.5%	20.6µM*
CC(C)c1ccc(N(C(=O)c2ccco2)C(C(=O)NC2CCCC2)c2ccncc2)cc1 (stereo not given)	-19.7%	-9.1%	9.0	u	-15.5%	u
CN1CCc2c(sc3c2C(=O)NC(c2ccc(-c4ccc(Cl)cc4)o2)N3)C1 (stereo not given)	u	-1.5%	x	u	-2.9%	u
COc1ccc(C)cc1NS(=O)(=O)c1ccc2c(c1)CCN2C(C)=O	u	-4.3%	45.2	-23.8%	-0.6%	-1.5%

Screening data as filed in PubChem.
